Test results reported in the supplement of paper PMC11732987, “Enantioselective OTUD7B fragment discovery through chemoproteomics screening and high-throughput optimisation” (Communications Chemistry, 2025).

Legend:
Assay in all cases: log2 ratio of Biotin-Ahx-Ub-VS probe labelling (fragment/DMSO); higher = less target engagement (more negative = stronger competition), active = hit call of the paper (q ≤ 0.05, log2 ratio ≤ -1)
Details in all cases: compound concentration: 200 uM; treatment time: 3 h
[1] = biological target: USP34 (UniProt Q70CQ2)
Outline: (§1)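 HEK293T lysate, 495 µg per sample in Tris/CHAPS/IGEPAL buffer with protease inhibitors, was treated in triplicate with fragment at 200 µM or vehicle for 3 h and then with Biotin-Ahx-Ub-VS at 0.5 µM final for 1 h. Labelled DUBs were NeutrAvidin-enriched, digested with LysC and trypsin, and run by diaPASEF LC-MS/MS. Spectronaut label-free quantities were global-median-normalised, and values are average log2 fragment/vehicle ratios by unpaired t-test on proteins with ≥2 unique peptides.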

[2] = biological target: T1, USP36 (UniProt Q9P275)
T1 sequence (whole entry): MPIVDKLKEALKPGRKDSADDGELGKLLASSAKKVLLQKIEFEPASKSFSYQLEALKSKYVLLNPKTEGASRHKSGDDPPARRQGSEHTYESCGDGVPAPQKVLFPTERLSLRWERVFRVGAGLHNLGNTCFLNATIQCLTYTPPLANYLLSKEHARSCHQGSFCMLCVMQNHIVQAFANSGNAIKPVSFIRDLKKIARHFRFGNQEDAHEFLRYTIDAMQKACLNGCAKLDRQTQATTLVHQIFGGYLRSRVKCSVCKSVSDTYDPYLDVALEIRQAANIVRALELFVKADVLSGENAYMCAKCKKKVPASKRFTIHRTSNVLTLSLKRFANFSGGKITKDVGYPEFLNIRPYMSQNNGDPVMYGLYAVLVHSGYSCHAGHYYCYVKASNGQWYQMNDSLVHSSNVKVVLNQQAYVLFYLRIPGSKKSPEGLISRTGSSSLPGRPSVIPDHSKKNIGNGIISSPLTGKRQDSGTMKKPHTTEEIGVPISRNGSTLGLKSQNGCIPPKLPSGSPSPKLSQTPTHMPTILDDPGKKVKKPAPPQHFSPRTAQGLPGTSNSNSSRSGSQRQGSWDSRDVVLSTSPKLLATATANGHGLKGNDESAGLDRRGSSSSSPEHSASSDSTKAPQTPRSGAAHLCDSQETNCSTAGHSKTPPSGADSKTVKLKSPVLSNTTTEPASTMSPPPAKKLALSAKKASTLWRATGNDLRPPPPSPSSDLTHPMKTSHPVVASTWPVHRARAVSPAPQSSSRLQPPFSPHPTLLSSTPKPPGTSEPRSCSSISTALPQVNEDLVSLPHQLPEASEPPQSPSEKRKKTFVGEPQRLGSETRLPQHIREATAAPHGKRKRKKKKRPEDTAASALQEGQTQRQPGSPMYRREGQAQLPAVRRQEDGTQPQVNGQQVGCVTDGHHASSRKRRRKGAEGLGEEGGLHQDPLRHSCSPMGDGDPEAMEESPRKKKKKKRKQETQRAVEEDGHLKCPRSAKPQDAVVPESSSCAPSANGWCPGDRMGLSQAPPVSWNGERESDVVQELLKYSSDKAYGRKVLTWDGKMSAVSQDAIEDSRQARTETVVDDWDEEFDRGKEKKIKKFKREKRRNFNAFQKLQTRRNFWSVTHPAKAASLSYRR
Outline: as §1

[3] = biological target: T2, USP38 (UniProt Q8NB14)
T2 sequence (whole entry): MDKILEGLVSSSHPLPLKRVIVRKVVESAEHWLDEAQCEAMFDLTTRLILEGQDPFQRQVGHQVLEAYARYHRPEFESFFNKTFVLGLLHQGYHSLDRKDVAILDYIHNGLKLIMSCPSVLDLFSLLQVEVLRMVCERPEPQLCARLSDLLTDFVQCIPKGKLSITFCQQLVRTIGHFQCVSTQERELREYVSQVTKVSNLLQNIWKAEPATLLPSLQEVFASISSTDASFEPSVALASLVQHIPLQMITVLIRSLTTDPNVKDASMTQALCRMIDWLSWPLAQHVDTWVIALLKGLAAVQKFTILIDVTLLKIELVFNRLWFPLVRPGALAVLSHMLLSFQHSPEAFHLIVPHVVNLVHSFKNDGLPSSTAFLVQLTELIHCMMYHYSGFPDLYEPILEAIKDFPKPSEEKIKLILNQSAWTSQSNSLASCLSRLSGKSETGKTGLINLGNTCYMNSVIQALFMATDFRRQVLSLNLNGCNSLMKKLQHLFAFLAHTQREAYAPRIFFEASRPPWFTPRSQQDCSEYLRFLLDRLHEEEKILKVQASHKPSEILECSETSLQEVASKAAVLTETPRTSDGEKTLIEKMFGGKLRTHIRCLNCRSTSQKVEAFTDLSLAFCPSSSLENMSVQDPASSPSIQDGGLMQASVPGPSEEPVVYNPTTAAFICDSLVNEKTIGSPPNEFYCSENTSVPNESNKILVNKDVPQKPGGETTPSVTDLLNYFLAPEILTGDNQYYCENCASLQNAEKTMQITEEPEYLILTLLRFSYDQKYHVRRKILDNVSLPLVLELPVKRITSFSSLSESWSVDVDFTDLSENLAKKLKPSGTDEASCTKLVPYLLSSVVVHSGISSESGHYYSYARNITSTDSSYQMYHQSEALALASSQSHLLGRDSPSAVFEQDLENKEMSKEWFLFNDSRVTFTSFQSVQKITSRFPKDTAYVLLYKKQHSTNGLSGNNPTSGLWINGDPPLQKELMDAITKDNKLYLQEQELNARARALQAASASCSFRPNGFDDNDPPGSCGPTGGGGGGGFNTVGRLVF
Outline: as §1

[4] = biological target: T3, USP39 (UniProt Q53GS9)
T3 sequence (whole entry): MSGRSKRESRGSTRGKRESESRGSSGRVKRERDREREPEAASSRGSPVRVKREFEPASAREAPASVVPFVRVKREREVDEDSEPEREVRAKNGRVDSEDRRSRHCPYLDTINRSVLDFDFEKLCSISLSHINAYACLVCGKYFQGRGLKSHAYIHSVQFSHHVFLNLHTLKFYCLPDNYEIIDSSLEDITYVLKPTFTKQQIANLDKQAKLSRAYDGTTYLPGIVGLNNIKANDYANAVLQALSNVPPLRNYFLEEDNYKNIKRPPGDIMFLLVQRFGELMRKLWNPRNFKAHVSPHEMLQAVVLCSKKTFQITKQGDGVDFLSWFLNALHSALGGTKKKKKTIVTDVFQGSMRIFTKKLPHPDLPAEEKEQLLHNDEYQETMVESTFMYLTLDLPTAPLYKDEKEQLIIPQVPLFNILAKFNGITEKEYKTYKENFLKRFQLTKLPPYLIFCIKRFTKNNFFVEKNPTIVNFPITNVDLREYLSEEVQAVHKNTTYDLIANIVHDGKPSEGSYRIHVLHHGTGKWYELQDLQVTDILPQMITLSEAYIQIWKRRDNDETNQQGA
Outline: as §1

[5] = biological target: T4, USP4 (UniProt Q13107)
T4 sequence (whole entry): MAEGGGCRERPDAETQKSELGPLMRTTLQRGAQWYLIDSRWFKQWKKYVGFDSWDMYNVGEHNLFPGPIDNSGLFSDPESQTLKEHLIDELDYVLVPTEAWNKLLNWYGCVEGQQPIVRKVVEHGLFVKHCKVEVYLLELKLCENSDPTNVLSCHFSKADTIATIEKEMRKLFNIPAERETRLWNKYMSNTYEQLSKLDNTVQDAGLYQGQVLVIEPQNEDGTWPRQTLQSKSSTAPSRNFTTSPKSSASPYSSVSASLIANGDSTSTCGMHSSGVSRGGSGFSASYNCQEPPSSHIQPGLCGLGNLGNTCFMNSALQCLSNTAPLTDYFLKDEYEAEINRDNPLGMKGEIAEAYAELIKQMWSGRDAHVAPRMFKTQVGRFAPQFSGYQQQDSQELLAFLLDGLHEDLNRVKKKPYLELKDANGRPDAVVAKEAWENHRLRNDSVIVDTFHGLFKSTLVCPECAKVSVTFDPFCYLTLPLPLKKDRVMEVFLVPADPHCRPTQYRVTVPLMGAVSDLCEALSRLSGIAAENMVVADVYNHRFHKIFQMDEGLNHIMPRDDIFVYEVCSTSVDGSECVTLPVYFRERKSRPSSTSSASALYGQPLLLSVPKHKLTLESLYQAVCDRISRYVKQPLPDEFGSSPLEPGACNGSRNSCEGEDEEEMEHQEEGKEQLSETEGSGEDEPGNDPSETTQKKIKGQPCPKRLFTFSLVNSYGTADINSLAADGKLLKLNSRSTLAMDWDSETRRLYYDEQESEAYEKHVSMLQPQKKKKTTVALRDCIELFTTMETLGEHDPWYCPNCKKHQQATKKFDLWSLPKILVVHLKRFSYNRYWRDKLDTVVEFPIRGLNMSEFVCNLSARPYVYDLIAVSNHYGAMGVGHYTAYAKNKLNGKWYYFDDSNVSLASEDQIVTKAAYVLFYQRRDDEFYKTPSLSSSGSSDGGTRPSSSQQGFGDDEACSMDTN
Outline: as §1

Measured: log2 ratio of Biotin-Ahx-Ub-VS probe labelling

USP34, sequence (Q70CQ2 whole entry, the tested form may be a part): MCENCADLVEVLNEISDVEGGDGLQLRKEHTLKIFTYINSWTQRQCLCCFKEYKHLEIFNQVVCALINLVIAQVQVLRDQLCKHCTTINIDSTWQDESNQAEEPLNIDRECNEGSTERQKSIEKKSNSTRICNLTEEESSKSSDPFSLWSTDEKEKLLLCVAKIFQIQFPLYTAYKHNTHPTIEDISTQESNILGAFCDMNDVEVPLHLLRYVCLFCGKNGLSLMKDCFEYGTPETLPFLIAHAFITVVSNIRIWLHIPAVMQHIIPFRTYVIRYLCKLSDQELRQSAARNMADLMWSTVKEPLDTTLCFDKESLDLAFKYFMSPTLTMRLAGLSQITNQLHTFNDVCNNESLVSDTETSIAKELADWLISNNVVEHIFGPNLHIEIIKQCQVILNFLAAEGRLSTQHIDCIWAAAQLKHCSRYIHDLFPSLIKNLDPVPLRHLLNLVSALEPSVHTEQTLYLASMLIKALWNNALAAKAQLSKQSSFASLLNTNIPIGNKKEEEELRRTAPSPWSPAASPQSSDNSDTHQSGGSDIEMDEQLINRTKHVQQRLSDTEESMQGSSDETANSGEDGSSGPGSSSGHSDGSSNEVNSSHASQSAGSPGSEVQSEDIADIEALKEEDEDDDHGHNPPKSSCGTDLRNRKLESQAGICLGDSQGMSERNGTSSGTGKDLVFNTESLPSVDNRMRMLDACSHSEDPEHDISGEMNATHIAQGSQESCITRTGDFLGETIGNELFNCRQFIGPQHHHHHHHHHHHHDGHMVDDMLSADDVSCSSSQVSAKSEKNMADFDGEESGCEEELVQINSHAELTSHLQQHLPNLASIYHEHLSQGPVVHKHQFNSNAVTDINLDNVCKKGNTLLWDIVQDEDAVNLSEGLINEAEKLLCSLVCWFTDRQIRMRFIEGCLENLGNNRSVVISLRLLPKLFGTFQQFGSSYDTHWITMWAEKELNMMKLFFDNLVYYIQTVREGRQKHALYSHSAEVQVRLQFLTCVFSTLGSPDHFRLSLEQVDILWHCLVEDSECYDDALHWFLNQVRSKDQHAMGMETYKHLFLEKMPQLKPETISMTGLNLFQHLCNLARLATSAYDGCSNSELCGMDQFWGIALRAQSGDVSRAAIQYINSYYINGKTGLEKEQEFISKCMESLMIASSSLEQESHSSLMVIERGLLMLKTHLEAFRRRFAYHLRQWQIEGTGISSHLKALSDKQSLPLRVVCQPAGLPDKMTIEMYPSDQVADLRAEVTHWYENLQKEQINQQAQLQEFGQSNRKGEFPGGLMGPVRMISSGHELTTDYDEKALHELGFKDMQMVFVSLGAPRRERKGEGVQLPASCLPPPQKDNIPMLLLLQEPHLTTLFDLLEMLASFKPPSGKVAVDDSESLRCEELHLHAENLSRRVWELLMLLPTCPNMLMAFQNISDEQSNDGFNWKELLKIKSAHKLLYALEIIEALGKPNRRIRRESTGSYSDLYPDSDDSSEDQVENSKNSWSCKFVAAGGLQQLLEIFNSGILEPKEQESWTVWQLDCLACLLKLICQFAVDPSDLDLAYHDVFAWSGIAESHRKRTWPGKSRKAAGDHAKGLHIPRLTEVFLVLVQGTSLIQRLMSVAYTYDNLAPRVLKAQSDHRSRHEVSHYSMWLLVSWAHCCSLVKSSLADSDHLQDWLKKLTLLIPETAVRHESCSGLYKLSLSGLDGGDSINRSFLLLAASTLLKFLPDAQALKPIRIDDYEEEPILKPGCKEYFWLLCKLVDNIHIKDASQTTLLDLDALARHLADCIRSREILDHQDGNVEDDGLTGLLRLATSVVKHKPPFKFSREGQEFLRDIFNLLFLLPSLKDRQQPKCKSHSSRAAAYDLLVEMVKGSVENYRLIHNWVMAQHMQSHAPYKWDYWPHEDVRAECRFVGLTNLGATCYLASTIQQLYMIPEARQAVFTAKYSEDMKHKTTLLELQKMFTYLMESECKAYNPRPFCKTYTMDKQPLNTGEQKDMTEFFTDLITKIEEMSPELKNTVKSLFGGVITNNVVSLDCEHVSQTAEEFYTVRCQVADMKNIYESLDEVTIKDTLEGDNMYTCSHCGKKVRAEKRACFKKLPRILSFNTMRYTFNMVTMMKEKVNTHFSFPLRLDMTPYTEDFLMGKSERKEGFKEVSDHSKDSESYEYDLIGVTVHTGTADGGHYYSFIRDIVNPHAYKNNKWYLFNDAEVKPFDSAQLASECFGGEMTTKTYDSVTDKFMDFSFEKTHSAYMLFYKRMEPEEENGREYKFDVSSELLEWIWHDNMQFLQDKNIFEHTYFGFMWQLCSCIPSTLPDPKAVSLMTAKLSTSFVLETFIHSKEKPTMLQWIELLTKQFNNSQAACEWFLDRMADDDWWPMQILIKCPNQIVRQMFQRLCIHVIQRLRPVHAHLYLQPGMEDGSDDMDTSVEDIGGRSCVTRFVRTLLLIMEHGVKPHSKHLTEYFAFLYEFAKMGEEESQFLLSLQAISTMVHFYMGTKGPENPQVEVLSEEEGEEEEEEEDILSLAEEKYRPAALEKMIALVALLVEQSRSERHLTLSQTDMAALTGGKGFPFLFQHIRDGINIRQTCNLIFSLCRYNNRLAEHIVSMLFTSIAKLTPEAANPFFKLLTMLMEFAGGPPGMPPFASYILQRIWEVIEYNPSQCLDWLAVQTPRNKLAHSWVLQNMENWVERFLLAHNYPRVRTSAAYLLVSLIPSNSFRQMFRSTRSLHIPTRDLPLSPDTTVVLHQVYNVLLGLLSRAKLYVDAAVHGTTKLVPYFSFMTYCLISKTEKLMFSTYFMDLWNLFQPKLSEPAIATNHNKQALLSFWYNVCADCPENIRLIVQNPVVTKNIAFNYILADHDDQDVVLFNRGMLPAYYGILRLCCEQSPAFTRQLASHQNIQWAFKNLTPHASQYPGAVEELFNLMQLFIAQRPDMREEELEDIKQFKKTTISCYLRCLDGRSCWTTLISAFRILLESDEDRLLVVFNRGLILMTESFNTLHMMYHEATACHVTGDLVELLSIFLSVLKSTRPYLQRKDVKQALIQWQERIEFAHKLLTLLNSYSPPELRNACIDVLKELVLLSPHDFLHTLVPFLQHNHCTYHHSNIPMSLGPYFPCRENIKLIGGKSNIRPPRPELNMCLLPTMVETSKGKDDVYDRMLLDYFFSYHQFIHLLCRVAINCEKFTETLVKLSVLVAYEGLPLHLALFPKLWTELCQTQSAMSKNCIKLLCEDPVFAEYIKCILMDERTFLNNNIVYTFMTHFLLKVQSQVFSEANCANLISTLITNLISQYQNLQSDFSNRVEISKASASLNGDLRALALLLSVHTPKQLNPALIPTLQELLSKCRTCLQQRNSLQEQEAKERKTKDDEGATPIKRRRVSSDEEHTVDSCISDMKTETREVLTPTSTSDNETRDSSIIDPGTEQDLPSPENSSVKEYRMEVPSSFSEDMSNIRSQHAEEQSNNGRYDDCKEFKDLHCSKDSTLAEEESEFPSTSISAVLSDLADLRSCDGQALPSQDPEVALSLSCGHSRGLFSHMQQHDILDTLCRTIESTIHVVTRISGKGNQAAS

CC(=O)Nc1ccc(NC(=O)CCl)cc1
inactive: [1] -0.128 | [2] -0.0191 | [3] 0.0936 | [4] 0.432 | [5] -0.163
